According to the supplement of paper PMC9262897, “Low-cost anti-mycobacterial drug discovery using engineered E. coli” (Nature Communications, 2022):
Counter-ions that a name gives are not always drawn. ± gives the standard deviation of the averaged measurements.

tested on: E. coli TESEC Alr+ wild-type control; assay: growth (OD600 after 10 h); higher = more growth (less inhibition); conditions: compound 0.1 mM; raw OD600 reference: median of DMSO wells 0.49, cell-free background 0.052
Description: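 TESEC Mtb Alr E. coli (ΔaraC ΔtolC ΔentC Δalr ΔdadX, arabinose-inducible Mtb Alr) or the Alr+ wild-type control strain, grown in defined M9-fructose medium without D-alanine in 96-well plates with Prestwick library compounds at 0.1 mM and 1% DMSO. Low Alr induction is 0.1 µM arabinose and high induction is 10 mM arabinose.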

Compound | growth
O=C1CCc2cc(OCCCCc3nnnn3C3CCCCC3)ccc2N1 [Cilostazol] | 0.461 ± 0.015
CN[C@@H]1[C@H](O)[C@H](NC)[C@H]2O[C@@]3(O)C(=O)C[C@@H](C)O[C@H]3O[C@@H]2[C@H]1O [Spectinomycin dihydrochloride] | 0.228 ± 0.023
CC(C)C(=O)c1c(C(C)C)nn2ccccc12 [Ibudilast] | 0.49 ± 0.013
CC#C[C@]1(O)CC[C@H]2[C@@H]3CCC4=CC(=O)CCC4=C3[C@@H](c3ccc(N(C)C)cc3)C[C@@]21C [Mifepristone] | 0.337 ± 0.037
Cc1ccnc(NS(=O)(=O)c2ccc(N)cc2)n1 [Sulfamerazine] | 0.515 ± 0.075
OCCN(CCO)c1nc(N2CCCCC2)c2nc(N(CCO)CCO)nc(N3CCCCC3)c2n1 [Dipyridamole] | 0.0816 ± 0.027
CCOC(=O)[N-]c1c[n+](N2CCOCC2)no1 [Molsidomine] | 0.562 ± 0.037
CC(C(=O)O)c1ccc(C(=O)c2cccs2)cc1 (stereo not given) [Suprofen] | 0.605 ± 0.029
O=C(O)COC(=O)Cc1ccccc1Nc1c(Cl)cccc1Cl [Aceclofenac] | 0.424 ± 0.0057
CC1CCc2c(N3CCC(O)CC3)c(F)cc3c(=O)c(C(=O)O)cn1c23 (stereo not given) [Nadifloxacin] | 0.0538 ± 0.0013
Cc1c(N)c(=O)n(-c2ccccc2)n1C [Ampyrone] | 0.457 ± 0.017
COC(=O)C1=C(C)NC(C)=C(C(=O)OCCN(C)Cc2ccccc2)C1c1cccc([N+](=O)[O-])c1 (stereo not given) [Nicardipine hydrochloride] | 0.0588 ± 0.0012
Cc1cnc(NC(=O)C2=C(O)c3ccccc3S(=O)(=O)N2C)s1 [Meloxicam] | 0.461 ± 0.023
CCCOc1cc(N)ccc1C(=O)OCCN(CC)CC [Propoxycaine hydrochloride] | 0.487 ± 0.08
N[C@@H]1CONC1=O [D-cycloserine] | 0.399 ± 0.14
CS(=O)(=O)c1ccc([C@@H](O)[C@@H](CO)NC(=O)C(Cl)Cl)cc1 [Thiamphenicol] | 0.206 ± 0.015
CC[C@H]1OC(=O)[C@H](C)[C@@H](O[C@H]2C[C@@](C)(OC)[C@@H](O)[C@H](C)O2)[C@H](C)[C@@H](O[C@@H]2O[C@H](C)C[C@H](N(C)C)[C@H]2O)[C@](C)(O)C[C@@H](C)/C(=N\OCOCCOC)[C@H](C)[C@@H](O)[C@]1(C)O [Roxithromycin] | 0.05257 ± 0.00029
CC(C)NCC(O)COc1ccc(CCOCC2CC2)cc1 (stereo not given) [Betaxolol hydrochloride] | 0.562 ± 0.028
CCCCOc1cc(C(=O)OCCN(CC)CC)ccc1N [Benoxinate hydrochloride] | 0.476 ± 0.024
COc1ccnc(C[S+]([O-])c2nc3cc(OC(F)F)ccc3[nH]2)c1OC (stereo not given) [Pantoprazole sodium] | 0.451 ± 0.013

Compound | growth
CC(C)(C#N)c1cc(Cn2cncn2)cc(C(C)(C)C#N)c1 [Anastrozole] | 0.483 ± 0.03
O=C1c2cccc(O)c2C(=O)c2c(O)cccc21 [1,8-Dihydroxyanthraquinone] | 0.383 ± 0.011
Clc1ccc(Nc2nnc(Cc3ccncc3)c3ccccc23)cc1 [Vatalanib] | 0.514 ± 0.0082
CN(C)CCCN1c2ccccc2Sc2ccc(Cl)cc21 [Chlorpromazine hydrochloride] | 0.105 ± 0.046
CCOC(=O)/C=C(C)/C=C/C=C(C)/C=C/c1c(C)cc(OC)c(C)c1C [Etretinate] | 0.544 ± 0.058
CC(=O)N(CC(O)CN(C(C)=O)c1c(I)c(C(=O)NCC(O)CO)c(I)c(C(=O)NCC(O)CO)c1I)c1c(I)c(C(=O)NCC(O)CO)c(I)c(C(=O)NCC(O)CO)c1I (stereo not given) [Iodixanol] | 0.537 ± 0.093
CC[C@H]1OC(=O)[C@H](C)[C@@H](O[C@H]2C[C@@](C)(OC)[C@@H](O)[C@H](C)O2)[C@H](C)[C@@H](O[C@@H]2O[C@H](C)C[C@H](N(C)C)[C@H]2O)[C@](C)(O)C[C@@H](C)[C@@H]2N[C@@H](COCCOC)O[C@H]([C@H]2C)[C@]1(C)O [Dirithromycin] | 0.0524 ± 0.00093
CO[C@H]1/C=C/O[C@@]2(C)Oc3c(C)c(O)c4c(O)c(c(/C=N/N5CCN(C)CC5)c(O)c4c3C2=O)NC(=O)/C(C)=C\C=C\[C@H](C)[C@H](O)[C@@H](C)[C@@H](O)[C@@H](C)[C@H](OC(C)=O)[C@@H]1C [Rifampicin] | 0.05337 ± 0.00042
Cn1ccnc1S [Methimazole] | 0.57 ± 0.026
CCCCCNC(=N)N/N=C/c1c[nH]c2ccc(OC)cc12 [Tegaserod maleate] | 0.0476 ± 0.00066
CCCN(CCC)CCc1cccc2c1CC(=O)N2 [Ropinirole HCl] | 0.443 ± 0.028
CC(=O)Nc1ccc(O)cc1 [Acetaminophen] | 0.559 ± 0.083
CC(C)(C)NC[C@H](O)c1ccc(O)c(CO)c1 [Levalbuterol hydrochloride] | 0.608 ± 0.014
CCC1NC(=O)c2cc(S(N)(=O)=O)c(Cl)cc2N1 (stereo not given) [Quinethazone] | 0.463 ± 0.013
CC(Oc1ccccc1)C(=O)N[C@@H]1C(=O)N2[C@@H]1SC(C)(C)[C@@H]2C(=O)O (stereo not given in full) [Phenethicillin potassium salt] | 0.482 ± 0.075
CC(C)C[C@H](NC(=O)[C@@H](O)[C@H](N)Cc1ccccc1)C(=O)O [Ubenimex] | 0.528 ± 0.089
Cc1c(N(C)CS(=O)(=O)O)c(=O)n(-c2ccccc2)n1C [Dipyrone] | 0.473 ± 0.039
CC(=O)OCC(=O)[C@@]12OC3(CCCC3)O[C@@H]1C[C@H]1[C@@H]3CCC4=CC(=O)C=C[C@]4(C)[C@@]3(F)[C@@H](O)C[C@@]12C [Amcinonide] | 0.462 ± 0.024
O=C(OCCOCCO)c1ccccc1Nc1cccc(C(F)(F)F)c1 [Etofenamate] | 0.0535 ± 0.0025
CCS(=O)(=O)CCn1c([N+](=O)[O-])cnc1C [Tinidazole] | 0.521 ± 0.092
